“And” between values parts separate entries of the source, which are not always exact repeats. Identical values can stand only once. Compounds without any hit were thinned out: in the full panel of roughly 83,000, 20% have a hit.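 Results are percent growth after 48 hours of single-concentration exposure. 100 means growth as in untreated cells, lower positive values show inhibition; negative values down to -100 show cell death.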 The source made the active and inactive calls. Rule for the calls: active = growth percent below 10; inactive = the rest.
Key:
Experiment in all cases: NCI-60 one-dose screen, 48 h (100 = growth as untreated, 0 = no growth, -100 = all killed)
Settings in all cases: 10 µM unless noted
NCI-H23 lung = test system: NCI-H23 lung
NCI-H226 lung = test system: NCI-H226 lung
NCI-H322M lung = test system: NCI-H322M lung
HOP-62 NSCLC = test system: HOP-62 NSCLC
NCI-H460 lung = test system: NCI-H460 lung
HOP-92 NSCLC = test system: HOP-92 NSCLC
NCI-H522 lung = test system: NCI-H522 lung
A549/ATCC NSCLC = test system: A549/ATCC NSCLC
786-0 renal = test system: 786-0 renal
COLO 205 colon = test system: COLO 205 colon

## Cc1cc(=O)[nH]c(O)c1C#N
NCI-H23 lung
  growth: 103% (inactive) and 97.6% (inactive)
NCI-H226 lung
  growth: 103% (inactive) and 101% (inactive)
NCI-H322M lung
  growth: 95.5% (inactive) and 99% (inactive)
HOP-62 NSCLC
  growth: 96.6% (inactive) and 101% (inactive)
NCI-H460 lung
  growth: 105% (inactive) and 104% (inactive)
HOP-92 NSCLC
  growth: 106% (inactive) and 52% (inactive)
NCI-H522 lung
  growth: 101% (inactive) and 96.9% (inactive)
A549/ATCC NSCLC
  growth: 102% (inactive) and 95.3% (inactive)
786-0 renal
  growth: 97.7% (inactive) and 98.5% (inactive)
COLO 205 colon
  growth: 111% (inactive) and 104% (inactive)

## Cc1cc(O)c2c(c1)C(=O)c1cc(O)cc(O)c1C2=O
NCI-H23 lung
  growth: 71% (inactive) and 91.7% (inactive)
NCI-H226 lung
  growth: 84.8% (inactive) and 90.8% (inactive)
NCI-H322M lung
  growth: 94.6% (inactive) and 107% (inactive)
HOP-62 NSCLC
  growth: 97.9% (inactive) and 78.1% (inactive)
NCI-H460 lung
  growth: 98% (inactive) and 102% (inactive)
HOP-92 NSCLC
  growth: -3.28% (active) and 20.5% (inactive)
NCI-H522 lung
  growth: 61% (inactive) and 78.8% (inactive)
A549/ATCC NSCLC
  growth: 77.5% (inactive) and 81.1% (inactive)
786-0 renal
  growth: 74.6% (inactive) and 83.3% (inactive)
COLO 205 colon
  growth: 102% (inactive) and 96.7% (inactive)

## Nc1cc2c(cc1N)-c1ccccc1C2
NCI-H23 lung
  growth: 93.1% (inactive) and 88.3% (inactive)
NCI-H226 lung
  growth: 84.3% (inactive) and 88.4% (inactive)
NCI-H322M lung
  growth: 85.4% (inactive) and 95% (inactive)
HOP-62 NSCLC
  growth: 96.6% (inactive) and 104% (inactive)
NCI-H460 lung
  growth: 103% (inactive) and 101% (inactive)
HOP-92 NSCLC
  growth: 84.3% (inactive)
NCI-H522 lung
  growth: 15.9% (inactive) and 52.2% (inactive)
A549/ATCC NSCLC
  growth: 90.9% (inactive) and 90.4% (inactive)
786-0 renal
  growth: 89.3% (inactive) and 99.6% (inactive)
COLO 205 colon
  growth: 94.8% (inactive) and 93.1% (inactive)

## C=C1C(=O)O[C@H]2[C@H]1CC/C(COC(=O)NC1CCC(O)CC1)=C\CC[C@@]1(C)O[C@@H]21 (stereo not given in full)
NCI-H23 lung
  growth: 58.3% (inactive) and 50.6% (inactive)
NCI-H226 lung
  growth: 85.5% (inactive) and 95% (inactive)
NCI-H322M lung
  growth: 105% (inactive) and 98.6% (inactive)
HOP-62 NSCLC
  growth: 97% (inactive) and 97.4% (inactive)
NCI-H460 lung
  growth: 100% (inactive) and 96.7% (inactive)
HOP-92 NSCLC
  growth: 71.6% (inactive) and 54.6% (inactive)
NCI-H522 lung
  growth: -2.94% (active) and -11.8% (active)
A549/ATCC NSCLC
  growth: 91.7% (inactive) and 87.8% (inactive)
786-0 renal
  growth: 103% (inactive) and 99.6% (inactive)
COLO 205 colon
  growth: 44.9% (inactive) and 41.7% (inactive)

## CN(C)CCCNC1=C(Cl)C(=O)c2ccccc2C1=O
NCI-H23 lung
  growth: -41.4% (active) and -79.2% (active)
NCI-H226 lung
  growth: 102% (inactive) and 97.7% (inactive)
NCI-H322M lung
  growth: 92.4% (inactive) and 98.7% (inactive)
HOP-62 NSCLC
  growth: 78.8% (inactive) and 85.1% (inactive)
NCI-H460 lung
  growth: 78.9% (inactive) and 83.8% (inactive)
HOP-92 NSCLC
  growth: 108% (inactive) and 107% (inactive)
NCI-H522 lung
  growth: 80.4% (inactive) and -30.3% (active)
A549/ATCC NSCLC
  growth: 94.3% (inactive) and 85.1% (inactive)
786-0 renal
  growth: 99.5% (inactive) and 79.4% (inactive)
COLO 205 colon
  growth: -73.7% (active) and -85.8% (active)

## CNc1cc(-c2cccc(OC(F)(F)F)c2)nc2ccc(N3CCCC3)cc12
NCI-H23 lung
  growth: 66.5% (inactive) and 6.85% (active) and 8.59% (active)
NCI-H226 lung
  growth: 94.6% (inactive) and 68.5% (inactive) and -35.2% (active)
NCI-H322M lung
  growth: 61.8% (inactive) and -4.66% (active) and 76.6% (inactive)
HOP-62 NSCLC
  growth: 74.6% (inactive) and 45.7% (inactive) and 33.4% (inactive)
NCI-H460 lung
  growth: -68% (active) and -62.5% (active) and -65.4% (active)
HOP-92 NSCLC
  growth: -31.9% (active) and 13% (inactive) and 28.5% (inactive)
NCI-H522 lung
  growth: 32.2% (inactive) and -63.9% (active) and -35.6% (active)
A549/ATCC NSCLC
  growth: -34.3% (active) and 9.17% (active) and 15.2% (inactive)
786-0 renal
  growth: -86% (active) and -95.3% (active) and -67.6% (active)
COLO 205 colon
  growth: -25.6% (active) and -81.7% (active) and -75.7% (active)

## CC(C)C(=O)Nc1ccc([N+](=O)[O-])c(C(F)(F)F)c1
NCI-H23 lung
  growth: 89.5% (inactive) and 93.9% (inactive)
NCI-H226 lung
  growth: 72.5% (inactive) and 82.8% (inactive)
NCI-H322M lung
  growth: 104% (inactive) and 113% (inactive)
HOP-62 NSCLC
  growth: 94.9% (inactive) and 84.2% (inactive)
NCI-H460 lung
  growth: 83.8% (inactive) and 109% (inactive)
HOP-92 NSCLC
  growth: 53.9% (inactive) and 91.1% (inactive)
NCI-H522 lung
  growth: 79.2% (inactive) and 79.1% (inactive)
A549/ATCC NSCLC
  growth: 81.4% (inactive) and 103% (inactive)
786-0 renal
  growth: 96.4% (inactive) and 87.2% (inactive)
COLO 205 colon
  growth: 93.5% (inactive) and 117% (inactive)

## CCN(CC)C(=S)SSC(=S)N(CC)CC
NCI-H23 lung
  growth: 91% (inactive) and 111% (inactive)
NCI-H226 lung
  growth: 86.5% (inactive) and 104% (inactive)
NCI-H322M lung
  growth: 84.8% (inactive) and 102% (inactive)
HOP-62 NSCLC
  growth: 82.1% (inactive) and 88.7% (inactive)
NCI-H460 lung
  growth: 62.4% (inactive) and 111% (inactive)
HOP-92 NSCLC
  growth: 90.4% (inactive) and 110% (inactive)
NCI-H522 lung
  growth: 58.1% (inactive) and 88.8% (inactive)
A549/ATCC NSCLC
  growth: 85.5% (inactive)
786-0 renal
  growth: 91.2% (inactive) and 91.7% (inactive)
COLO 205 colon
  growth: 82.9% (inactive) and 106% (inactive)

## CCOC(=O)c1c(C)oc(C)c(C(=O)OCC)c1=O
NCI-H23 lung
  growth: 91.8% (inactive) and 96% (inactive)
NCI-H226 lung
  growth: 95.9% (inactive) and 104% (inactive)
NCI-H322M lung
  growth: 99.7% (inactive) and 107% (inactive)
HOP-62 NSCLC
  growth: 99.9% (inactive) and 96.7% (inactive)
NCI-H460 lung
  growth: 108% (inactive) and 104% (inactive)
HOP-92 NSCLC
  growth: 98.3% (inactive) and 73.8% (inactive)
NCI-H522 lung
  growth: 109% (inactive) and 94.9% (inactive)
A549/ATCC NSCLC
  growth: 104% (inactive) and 106% (inactive)
786-0 renal
  growth: 98.8% (inactive) and 104% (inactive)
COLO 205 colon
  growth: 117% (inactive)

## S=C1SCN(Cc2ccccc2)CN1Cc1ccccc1
NCI-H23 lung
  growth: 81.2% (inactive)
NCI-H226 lung
  growth: 88.8% (inactive)
NCI-H322M lung
  growth: 94.5% (inactive)
HOP-62 NSCLC
  growth: 100% (inactive)
NCI-H460 lung
  growth: 95.5% (inactive)
HOP-92 NSCLC
  growth: 37.3% (inactive)
NCI-H522 lung
  growth: 21.5% (inactive)
A549/ATCC NSCLC
  growth: 93.7% (inactive)
786-0 renal
  growth: 49.8% (inactive)
COLO 205 colon
  growth: 78.1% (inactive)

## O=[N+]([O-])c1ccc2nc3c4ccccc4c4ccccc4c3nc2c1
NCI-H23 lung
  growth: 81.8% (inactive)
NCI-H226 lung
  growth: 41.5% (inactive)
NCI-H322M lung
  growth: 92.6% (inactive)
HOP-62 NSCLC
  growth: 90% (inactive)
NCI-H460 lung
  growth: 68.4% (inactive)
HOP-92 NSCLC
  growth: 61% (inactive)
NCI-H522 lung
  growth: 67.2% (inactive)
A549/ATCC NSCLC
  growth: 69.1% (inactive)
786-0 renal
  growth: 88.6% (inactive)
COLO 205 colon
  growth: 71.4% (inactive)

## CCN(CC)CCCC(C)Nc1cnc(C(=O)Nc2cc(F)cc3cccnc23)cn1 (stereo not given)
NCI-H23 lung
  growth: 81.4% (inactive) and -25.1% (active)
NCI-H226 lung
  growth: 85.1% (inactive) and 49.5% (inactive)
NCI-H322M lung
  growth: 63.8% (inactive) and 0.121% (active)
HOP-62 NSCLC
  growth: 64.1% (inactive) and -14.1% (active)
NCI-H460 lung
  growth: 69.5% (inactive) and -75.9% (active)
HOP-92 NSCLC
  growth: 37.5% (inactive) and -76.6% (active)
NCI-H522 lung
  growth: 52.7% (inactive) and -59.4% (active)
A549/ATCC NSCLC
  growth: 58% (inactive) and 18.9% (inactive)
786-0 renal
  growth: 68.4% (inactive) and -55.1% (active)
COLO 205 colon
  growth: 3.11% (active) and -50.9% (active)

## Cc1ccc(S(=O)(=O)Nc2nc3ccccc3nc2Nc2ccc3nsnc3c2)cc1
NCI-H23 lung
  growth: 48.7% (inactive) and 37.8% (inactive)
NCI-H226 lung
  growth: 72.9% (inactive) and 72.7% (inactive)
NCI-H322M lung
  growth: 58.5% (inactive) and 50.6% (inactive)
HOP-62 NSCLC
  growth: 48.5% (inactive) and 84.9% (inactive)
NCI-H460 lung
  growth: 32.1% (inactive) and 29.2% (inactive)
HOP-92 NSCLC
  growth: 6.25% (active)
NCI-H522 lung
  growth: 34.8% (inactive) and 23.3% (inactive)
A549/ATCC NSCLC
  growth: 31% (inactive) and 38.4% (inactive)
786-0 renal
  growth: 46.9% (inactive) and 45.1% (inactive)
COLO 205 colon
  growth: 44.5% (inactive) and 76% (inactive)

## OCCN1CCN(CCO)CC1
NCI-H23 lung
  growth: 95.3% (inactive) and 99.7% (inactive) and 110% (inactive)
NCI-H226 lung
  growth: 107% (inactive) and 97.5% (inactive)
NCI-H322M lung
  growth: 106% (inactive) and 85.9% (inactive) and 115% (inactive)
HOP-62 NSCLC
  growth: 100% (inactive) and 79.5% (inactive) and 106% (inactive)
NCI-H460 lung
  growth: 111% (inactive) and 98.6% (inactive) and 108% (inactive)
HOP-92 NSCLC
  growth: 102% (inactive) and 85% (inactive) and 95.2% (inactive)
NCI-H522 lung
  growth: 98.6% (inactive) and 87.9% (inactive) and 108% (inactive)
A549/ATCC NSCLC
  growth: 89.5% (inactive) and 73% (inactive) and 115% (inactive)
786-0 renal
  growth: 108% (inactive) and 99.5% (inactive) and 99.4% (inactive)
COLO 205 colon
  growth: 105% (inactive) and 113% (inactive)
